Assay outcomes (PubChem)
This is a sample that favours compounds with a hit; in the whole collection about 2.4% have one here.
Pol kappa inh-1 = qHTS for Inhibitors of Polymerase Kappa; DNA polymerase kappa (Homo sapiens), Q9UBT6; purified Pol kappa, fluorescent DNA synthesis assay, 10 min; Potency, µM (doses to about 107 µM), without a hit: at the highest dose activity, negative = inhibition, actives largely listed as inhibitors; actives 0.53% (n = 400,000); also: % is scaled to controls: 0 for no effect and ±100 for the full control effect
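Fluorescent qHTS in 1536-well format: enzyme (10 nM) and compound sat 15 min at room temperature before 50 nM substrate (final) was added. Signal taken at 0 and 10 min; no-enzyme buffer wells were negative controls.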
GLS inh = qHTS for Inhibitors of Glutaminase (GLS). Glutaminase kidney isoform, mitochondrial (Homo sapiens), O94925. GLS enzymatic activity, qHTS titration. Potency, µM (doses to about 45.5 µM), inactives show at the top dose activity change, negative = inhibition, usual class: inhibitors. actives 0.21% (n = 410,000). AID 624170, 2012; also: % is scaled to controls: 0 for no effect and ±100 for the full control effect
Target sequence (O94925 whole entry, looked up, canonical isoform): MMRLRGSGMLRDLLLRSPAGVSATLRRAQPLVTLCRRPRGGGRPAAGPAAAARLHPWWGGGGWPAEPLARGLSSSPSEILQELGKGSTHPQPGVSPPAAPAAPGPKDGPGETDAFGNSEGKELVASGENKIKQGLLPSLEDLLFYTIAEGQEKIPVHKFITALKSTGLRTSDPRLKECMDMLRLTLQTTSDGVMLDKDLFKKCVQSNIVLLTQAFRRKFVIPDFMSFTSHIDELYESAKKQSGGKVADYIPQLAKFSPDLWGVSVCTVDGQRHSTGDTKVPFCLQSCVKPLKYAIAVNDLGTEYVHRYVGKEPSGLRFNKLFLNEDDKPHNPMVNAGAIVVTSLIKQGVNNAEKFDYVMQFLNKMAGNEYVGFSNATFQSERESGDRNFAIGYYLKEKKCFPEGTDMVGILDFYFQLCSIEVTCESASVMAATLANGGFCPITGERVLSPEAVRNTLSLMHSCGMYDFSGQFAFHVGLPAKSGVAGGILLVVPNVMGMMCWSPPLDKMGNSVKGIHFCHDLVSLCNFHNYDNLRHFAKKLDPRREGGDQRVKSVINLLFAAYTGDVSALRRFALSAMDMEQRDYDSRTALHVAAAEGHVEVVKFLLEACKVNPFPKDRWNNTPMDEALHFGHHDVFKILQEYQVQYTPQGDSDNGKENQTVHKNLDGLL
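Assay buffer: 45 mM KH2PO4 pH 8.2, 0.02% Tween-20. hKGA acts on L-glutamine (1 mM solution added); product glutamate is reported by an oxidase/peroxidase Amplex Red coupling, with fluorescence taken at baseline and 30 min.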
POLI inh = qHTS for Inhibitors of Polymerase Iota. Pol iota fluorescent replication assay, 10 min. actives 1% (n = 390,000). DNA polymerase iota (Homo sapiens), Q9UNA4. Potency, µM (highest dose often 115 µM), without a hit: at the top dose activity, negative = inhibition, actives largely listed as inhibitors
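Pol iota at 10 nM preincubated 15 min with compounds at room temperature; reaction started with fluorescent substrate, 50 nM final. Fluorescence read kinetically at 0 and 10 min; buffer-only wells as negative control.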
Pol beta inh = qHTS Assay for Inhibitors of DNA Polymerase Beta; Pol beta primer extension/strand displacement, fluorescence kinetic; P06746; Potency, µM (series often up to 114 µM), without a hit: at the highest dose activity change, negative = inhibition, actives largely listed as inhibitors; actives 1.3% (n = 340,000); also: % is scaled to controls: 0 for no effect and ±100 for the full control effect
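Human Pol beta at 10 nM; strand-displacement substrate 50 nM final. Compound exposure 15 min at room temperature before start, reaction 10 min at room temperature.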
APE1 inh = qHTS Assay for Inhibitors of the Human Apurinic/apyrimidinic Endonuclease 1 (APE1); recombinant APE1, TAMRA/BHQ-2 abasic DNA cleavage fluorescence; AID 2517, 2012; Potency, µM (top dose mostly 65.8 µM), inactives show at the top dose activity change, negative = inhibition, most hits filed as inhibitors; actives 0.35% (n = 350,000);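 also: plate controls were vehicle for no effect and reference inhibitor for full effect; nearly all actives have a fitted effect of over 55% in size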
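Substrate: short duplex with […] THF abasic site, 5'-TAMRA and 3'-BHQ-2, 50 nM final. APE1 at 0.75 nM, preincubated 15 min RT with compound. Fluorescence increase from first to third read measured activity.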
Pol eta inh-1 = qHTS for Inhibitors of Polymerase Eta; DNA polymerase eta (Homo sapiens), Q9Y253; recombinant Pol eta, fluorescent DNA replication assay; Potency, µM (titrated, usually from 114 µM), for the others: at the top dose activity change, negative = inhibition, actives largely listed as inhibitors; actives 1.2% (n = 390,000); AID 588591, 2011; also: % is scaled to controls: 0 for no effect and ±100 for the full control effect
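Pol eta at 10 nM preincubated with compounds 15 min at room temperature; reaction started with fluorescent substrate (50 nM final) and read kinetically at 0 and 10 min.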
PGK validate = qHTS for inhibitors of Phosphogylcerate Kinase: Hit Validation Screen | actives 79% (n = 500) | TbPGK coupled GAPDH assay, Kinase-Glo luminescence | AID 686980, 2013 | Potency, µM (highest dose often 57.5 µM), for inactives: at the highest dose activity change, negative = inhibition, usual class: inhibitors | shares compounds with Pol kappa inh-1; also: % is scaled to controls: 0 for no effect and ±100 for the full control effect; nearly all actives have a fitted effect of over 65% in size
Pol iota confirm = qHTS for Inhibitors of Polymerase Iota: Confirmatory Assay for Cherry-picked Compounds | Potency, µM, hits mostly inhibitors | shares compounds with Pol kappa inh-1 | actives 77% (n = 1,500) | Pol iota primer extension, TAMRA/BHQ fluorescence
Pol kappa inh-2 = qHTS for Inhibitors of Polymerase Kappa: Confirmatory Assay for Cherry-picked Compounds. shares compounds with Pol eta inh-1. purified Pol-kappa, fluorescent strand-displacement substrate. Potency, µM, actives largely listed as inhibitors. actives 76% (n = 920). AID 720501, 2013
Pol eta inh-2 = qHTS for Inhibitors of Polymerase Eta: Confirmatory Assay for Cherry-picked Compounds. shares compounds with Pol eta inh-1. actives 64% (n = 2,600). Potency, µM, hits mostly inhibitors. Pol eta primer extension, TAMRA/BHQ fluorescence, 10 min
The depositor's hits bear a star; ? = inconclusive; . = no result shown; [ ] = another dose, or the depositor's remark. Calls follow the shape of the dose curve; as a rule, active = well fitted curve in the direction sought with a large enough effect; inconclusive = small, poorly fitted or top-dose-only effect, or another doubt; inactive = no such curve, though single readings can be large; an effect the other way counts as inactive or inconclusive. Potency is read from the fitted curve at half-maximal effect.

SMILES | Pol kappa inh-1 | GLS inh | POLI inh | Pol beta inh | APE1 inh | Pol eta inh-1 | Pol iota confirm | Pol eta inh-2 | others
O=C(N/N=C/c1cc(Br)c(Br)o1)c1ccc2c(c1)OCCO2 | ? | 21% | ? | 8.9µM* | 32µM* | 13µM* | ? | 30*
CCc1ccccc1NC(=O)C1CCN(C(=O)N2CCOc3ccccc32)CC1 | -5% | -2% | -17% | 16% | 35% | -5% | . | .
Cc1cc(/C=N/NC(=O)C(O)(c2ccccc2)c2ccccc2)c(C)n1-c1cccc(C(=O)O)c1 | ? | ? | 16µM* | 16µM* | 4% | 10µM* | 34* | 15*
CCCN(CCC)CCNC(=O)C1c2ccccc2C(=O)N2CCc3ccccc3C12 (stereo unspecified) | -9% | -2% | -2% | 0% | -1% | -2% | . | .
CCn1cc(S(=O)(=O)N2CCCC2)cn1 | -18% | 7% | 21% | 4% | 3% | -3% | . | .
CC1(C)SC2C(NC(=O)C(c3ccccc3)S(=O)(=O)O)C(=O)N2C1C(=O)O (stereo unspecified) | . | -8% | . | . | . | . | . | .
CCCN(C(=O)c1cccc(-n2cccc2)c1)c1c(N)n(Cc2ccccc2)c(=O)[nH]c1=O | 28µM* | ? | 10µM* | . | 6.7µM* | 11µM* | 30* | 43*
C=CCNC(=O)c1ccc(Cn2c(=S)[nH]c3cc4c(cc3c2=O)OCO4)cc1 | 79µM* | -9% | 20µM* | -14% | ? | ? | 67* | . | Pol kappa inh-2=47*
CCc1ccc(C(=O)c2cn(CC(=O)Nc3cccc(OC)c3)c3ccc(OC)cc3c2=O)cc1 | 89µM* | ? | 13µM* | 8.9µM* | 28% | 40µM* | 8.4* | ?
CCOC(=O)C1=C(CN(CC)Cc2ccccc2)NC(=O)NC1c1ccc(OC)cc1 (stereo unspecified) | -11% | -11% | 6% | -17% | . | -13% | . | .
COc1ccc(N2Cc3cccc(C(=O)Nc4cccc(F)c4)c3C2=O)cc1 | ? | -27% | 79µM* | 14µM* | . | . | 38* | 76* | Pol kappa inh-2=12*
CCc1ccc(C(=O)c2cn(CC(=O)Nc3ccc4c(c3)OCO4)c3ccc(CC)cc3c2=O)cc1 | -5% | 0% | -94% | 4.5µM* | . | 89µM* | 42* | ?
Cc1cccc(NS(=O)(=O)c2nnc(NC(=O)c3cccc(C)c3)s2)c1 | -9% | 23% | -24% | 20% | 18% | -7% | . | .
COc1ccc(C2Oc3nc(SC)nnc3-c3ccccc3N2C(C)=O)cc1 (stereo unspecified) | -7% | -3% | 28% | 24% | . | -12% | . | .
O=C1NC(=S)N/C1=C\c1cccnc1 | 10% | -2% | 20% | -1% | 4% | -9% | . | .
O=C(CCC1CCCN(C(=O)C2=CCCC2)C1)N1CCN(c2ccccn2)CC1 (stereo unspecified) | 9% | 8% | 47% | -28% | 2% | -11% | . | .
COc1cccc(CN(C(=O)/C=C/c2ccco2)C2CCS(=O)(=O)C2)c1 (stereo unspecified) | 89µM* | -5% | 45µM* | ? | 10% | ? | ? | ?
